# Test results taken from PubChem BioAssay (NCATS).
# Unmarked numbers belong to inactive results. Results filed as inconclusive are left out. Calls of active or inactive are those of the source. Unless noted, the call rests on the fitted dose curve; in most records, active means well fitted curve in either direction with a large enough effect (not every such curve was filed as active); inconclusive means small, poorly fitted or top-dose-only effect, or another doubt; inactive means flat fitted curve, though single readings scatter.
# Legend:
# [1] = molecular target: Lysosomal acid glucosylceramidase (Homo sapiens) (UniProt P04062); assay: Glucocerebrosidase-p2 (AID 348; in the data active means potency below about 10 µM; further: potency means the concentration at half of the fitted maximal effect); conditions: purified GBA, blue fluorogenic substrate, 40 min
# Sequence of Lysosomal acid glucosylceramidase (Homo sapiens) (P04062 whole entry, looked up): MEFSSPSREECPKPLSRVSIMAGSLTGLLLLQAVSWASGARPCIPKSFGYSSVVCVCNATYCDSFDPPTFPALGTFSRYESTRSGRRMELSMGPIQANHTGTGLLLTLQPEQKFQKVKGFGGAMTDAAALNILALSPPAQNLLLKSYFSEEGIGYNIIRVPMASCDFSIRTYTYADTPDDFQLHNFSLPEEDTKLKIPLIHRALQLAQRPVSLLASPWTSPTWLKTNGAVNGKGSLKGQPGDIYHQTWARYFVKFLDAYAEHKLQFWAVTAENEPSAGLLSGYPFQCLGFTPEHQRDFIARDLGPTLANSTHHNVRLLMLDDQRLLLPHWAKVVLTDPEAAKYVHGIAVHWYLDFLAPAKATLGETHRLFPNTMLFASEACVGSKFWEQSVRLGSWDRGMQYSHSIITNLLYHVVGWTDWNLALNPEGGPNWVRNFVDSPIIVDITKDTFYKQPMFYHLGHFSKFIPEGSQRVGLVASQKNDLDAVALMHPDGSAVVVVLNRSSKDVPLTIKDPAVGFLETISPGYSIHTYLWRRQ
# Procedure, shortened: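 Compounds titrated from 0.6 nM upwards against 0.2 nM enzyme in pH 5.9 citric acid/KH2PO4, taurocholate, tween-20; blue fluorogenic substrate 80 uM, 40 min room temperature, stopped and read Ex 365/Em 440 for AC50.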
# [2] = AP1 Signaling Pathway (AID 357); conditions: ME-180 AP-1-bla reporter, EGF-induced, beta-lactamase ratio, 5 h; at 7.69 µM (top of the series) unless noted; further: on the % scale 0 is the no-effect control and ±100 the full control effect
# Procedure, shortened: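 ME-180 cells with beta-lactamase reporter under AP-1 response element, stimulated with EC50 EGF; compounds tested in titration series, 5 h at 37 °C. CCF4 substrate added 2.5 h at room temperature; 460/530 nm emission ratio gave %activity and AC50.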
# [3] = molecular target: Cytochrome P450 1A2 (Homo sapiens) (UniProt P05177); assay: p450-cyp1a2 (AID 410; calls by dose curve; further: potency means the concentration at half of the fitted maximal effect;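 on activity change, negative = inhibition: -100% = full effect of reference inhibitor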); conditions: recombinant CYP1A2, luciferin-ME demethylation, luminescence; series mostly up to 11.4 µM
# Sequence of Cytochrome P450 1A2 (Homo sapiens) (P05177 whole entry, looked up): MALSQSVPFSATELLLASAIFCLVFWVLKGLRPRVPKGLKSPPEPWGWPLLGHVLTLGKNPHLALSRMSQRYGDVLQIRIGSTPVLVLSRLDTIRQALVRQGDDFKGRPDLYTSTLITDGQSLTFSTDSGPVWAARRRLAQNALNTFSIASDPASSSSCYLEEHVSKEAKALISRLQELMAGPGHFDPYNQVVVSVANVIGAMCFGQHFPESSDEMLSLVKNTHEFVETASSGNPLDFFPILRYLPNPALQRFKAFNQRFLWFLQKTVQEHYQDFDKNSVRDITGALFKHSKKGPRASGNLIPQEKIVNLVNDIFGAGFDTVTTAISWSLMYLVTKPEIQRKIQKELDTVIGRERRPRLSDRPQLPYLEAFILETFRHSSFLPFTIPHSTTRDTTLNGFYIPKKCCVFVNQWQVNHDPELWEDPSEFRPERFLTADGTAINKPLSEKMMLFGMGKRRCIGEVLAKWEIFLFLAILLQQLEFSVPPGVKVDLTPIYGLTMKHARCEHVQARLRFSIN
# Procedure, shortened: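 Human CYP1A2 (20nM) demethylated Luciferin-ME at its Km (100uM) in 100mM KPO4. After 10 min compound preincubation, NADPH regeneration ran the reaction 60 min at room temperature. Luciferin was read by luminescence, normalized to 57 uM furafylline.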
# [4] = NFAT Signaling Pathway (AID 444); conditions: Jurkat NFAT-bla M1, carbachol, beta-lactamase ratio, 5 h; at 7.69 µM (top of the series) unless noted;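 further: carbachol stimulus at about its EC50 of 1 µM final; on the % scale 0 is the no-effect control and ±100 the full control effect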
# Procedure, shortened: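 Jurkat cells carrying an NFAT-driven β-lactamase reporter and co-transfected muscarinic M1 receptor were treated with compound plus carbachol (1 uM final, an EC50 level) for 5 h at 37 °C. CCF4 loading followed for 1 h at RT; 460/530 nm ratio gave %activity.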
# [5] = Stat Signaling Pathway (AID 446); conditions: ME-180 SIE beta-lactamase reporter, IL-6 stimulated, 5 h; at 7.69 µM (top of the series) unless noted;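 further: ME-180 cervical cancer cells given 40 pM IL-6 alongside compound; SIE-controlled beta-lactamase reporter measured as 460/530 nm FRET emission ratio; on the % scale 0 is the no-effect control and ±100 the full control effect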
# Procedure, shortened: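 Reporter line: ME-180 cervical carcinoma, SIE-beta-lactamase. Treatment: compound with 40 pM IL-6, 5 hrs, 37 C, in low-serum OPTI-MEM with 10 mM HEPES pH 7.3. Detection: 460/530 nm fluorescence.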
# [6] = molecular target: Glucocorticoid receptor (Homo sapiens) (UniProt P04150); assay: GR-GFP Redistribution (AID 450;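 active means compounds whose dose series gives a full or clear partial fitted curve of increased nuclear translocation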; further: potency means the concentration at half of the fitted maximal effect); conditions: U2OS GR-GFP nuclear translocation, laser cytometry, 2 h
# Sequence of Glucocorticoid receptor (Homo sapiens) (P04150 whole entry, looked up, the tested form may be a part): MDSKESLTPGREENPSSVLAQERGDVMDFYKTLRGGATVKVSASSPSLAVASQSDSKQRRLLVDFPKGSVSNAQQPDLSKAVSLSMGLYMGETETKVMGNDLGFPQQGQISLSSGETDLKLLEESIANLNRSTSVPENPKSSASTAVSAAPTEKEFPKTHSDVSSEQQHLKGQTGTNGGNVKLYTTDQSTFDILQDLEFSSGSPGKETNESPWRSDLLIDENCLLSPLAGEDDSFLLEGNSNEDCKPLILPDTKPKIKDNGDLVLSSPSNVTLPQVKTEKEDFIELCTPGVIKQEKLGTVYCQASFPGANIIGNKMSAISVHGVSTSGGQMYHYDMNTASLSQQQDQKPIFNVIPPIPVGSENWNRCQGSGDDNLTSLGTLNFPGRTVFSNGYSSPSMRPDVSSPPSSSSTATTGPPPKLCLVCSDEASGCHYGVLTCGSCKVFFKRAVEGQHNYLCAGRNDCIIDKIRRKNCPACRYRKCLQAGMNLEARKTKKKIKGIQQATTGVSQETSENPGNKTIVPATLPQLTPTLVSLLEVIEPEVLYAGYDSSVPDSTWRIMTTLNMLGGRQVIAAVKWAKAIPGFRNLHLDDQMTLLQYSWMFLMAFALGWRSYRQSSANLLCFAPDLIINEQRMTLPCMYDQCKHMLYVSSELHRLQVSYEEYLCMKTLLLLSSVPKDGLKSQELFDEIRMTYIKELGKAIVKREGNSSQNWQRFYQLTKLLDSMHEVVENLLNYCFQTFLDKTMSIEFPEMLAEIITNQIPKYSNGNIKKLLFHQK
# [7] = molecular target: Glucocorticoid receptor (Homo sapiens) (UniProt P04150); assay: GR-EFC Redistribution (AID 451; calls by dose curve; further: potency means the concentration at half of the fitted maximal effect); conditions: CHO-K1 GR-EFC translocation, beta-gal luminescence, 2 h
# Procedure, shortened: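 CHO-K1 cells stably expressing nuclear-localized β-gal enzyme acceptor and GR fused C-terminally to the enzyme donor fragment; ligand-driven nuclear translocation restores β-gal by complementation. Compounds titrated up to 46 uM final, 2 h at 37 °C; luminescence read.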
# [8] = molecular target: Mitogen-activated protein kinase 10 (Mus musculus) (UniProt Q61831); assay: JNK3 AlphaScreen Assay (AID 530); conditions: JNK3 lysate, c-Jun phosphorylation; series mostly up to 11.4 µM;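 further: kinase came from lysate of stimulated human HepG2 cells; signal reports phosphorylation of biotinylated GST-cJun 1-79 at Ser73 with 10 µM ATP; on the % scale 0 is the no-effect control and ±100 the full control effect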
# Procedure, shortened: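 JNK3 came from HepG2 lysates pre-activated with IL-1beta and TNF-alpha and phosphorylated biotinylated GST-cJun (1-79) at 10 uM ATP, pH 7.6, room temperature. Compounds were titrated. AlphaScreen signal used anti-phospho-cJun (Ser73) antibody.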
# [9] = molecular target: 3',5'-cyclic-AMP phosphodiesterase 4B (Homo sapiens) (UniProt Q07343); assay: qHTS Assay for Inhibitors of PDE-IV (AID 607; active means well fitted activation curve with a large enough effect in the main read-out, with a control signal flat, not every such curve was filed as active; further: % of control where 0% means no effect); conditions: HEK293 ACTOne CNG channel cells, membrane potential fluorescence; series mostly up to 22.9 µM
# Sequence of 3',5'-cyclic-AMP phosphodiesterase 4B (Homo sapiens) (Q07343 whole entry, looked up): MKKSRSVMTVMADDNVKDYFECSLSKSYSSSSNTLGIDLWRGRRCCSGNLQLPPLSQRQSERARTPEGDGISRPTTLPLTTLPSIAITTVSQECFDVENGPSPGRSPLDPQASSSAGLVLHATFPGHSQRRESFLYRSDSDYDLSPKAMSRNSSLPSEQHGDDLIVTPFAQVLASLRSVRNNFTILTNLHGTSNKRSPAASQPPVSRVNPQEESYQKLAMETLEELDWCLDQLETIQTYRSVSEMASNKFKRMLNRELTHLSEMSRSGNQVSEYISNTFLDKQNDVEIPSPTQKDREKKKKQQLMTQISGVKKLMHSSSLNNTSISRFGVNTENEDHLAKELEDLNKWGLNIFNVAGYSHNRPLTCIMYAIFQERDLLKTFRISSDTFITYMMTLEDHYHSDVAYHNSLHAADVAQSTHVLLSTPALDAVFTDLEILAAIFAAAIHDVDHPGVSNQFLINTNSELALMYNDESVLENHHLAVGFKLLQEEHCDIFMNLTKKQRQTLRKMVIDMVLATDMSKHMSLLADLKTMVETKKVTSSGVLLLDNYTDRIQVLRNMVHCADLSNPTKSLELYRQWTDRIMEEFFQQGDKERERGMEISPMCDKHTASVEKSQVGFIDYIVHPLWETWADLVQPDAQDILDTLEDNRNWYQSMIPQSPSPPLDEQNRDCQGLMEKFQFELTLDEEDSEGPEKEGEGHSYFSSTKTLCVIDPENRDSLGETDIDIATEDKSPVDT
# Procedure, shortened: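 Cell-based read-out of cAMP via a modified cyclic nucleotide-gated channel and membrane potential dye (535/590 nm) in HEK293 cells expressing PDE4 endogenously. Compounds tested up to 22.9 uM final; 100 uM RO 20-1724 reference.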
SMILES,Potency [1],"activity change, negative = inhibition [2] [%]",Potency [3],"activity change, negative = inhibition [4] [%]","activity, negative = inhibition [5] [%]",Potency [6],Potency [7],Potency [8],Potency [9],"activity change, negative = inhibition [3]"
C/C(=C\c1ccc(Cl)cc1)C(C)(C)C(=O)O,> 11.4 µM,2.81,inactive,-8.85,-7.44,> 46 µM,> 9.22 µM,inactive,inactive,–
CC(C)(CC(=O)Nc1ccccc1)C(=O)O,> 11.4 µM,-3.37,inactive,-4.05,2.37,> 46 µM,> 9.22 µM,inactive,inactive,–
Cc1n[nH]c2ccccc2c1=O,> 11.4 µM,-6.55,0.398 µM (active),-1.3,10.2,> 46 µM,> 9.22 µM,inactive,inactive,–
Nc1ncnc2c1ncn2[C@H]1O[C@@H](CO)[C@@H](O)[C@H]1N,> 11.4 µM,-9.35,inactive,-3.9,5.68,> 46 µM,> 9.22 µM,inactive,inactive,–
CC(=O)[C@]1(O)CC[C@@H]2[C@H]3C[C@@H](C)C4=CC(=O)CC[C@@]4(C)[C@H]3[C@@H](O)C[C@]21C,> 11.4 µM,-0.0488,–,16.8,-9.62,< 2.95e-05 µM (active),0.0236 µM (active),inactive,inactive,-2% [at 2.29 µM]
O=C(O)CCNc1ccccc1C(=O)O,> 11.4 µM,-0.595,inactive,4.52,6.23,> 46 µM,> 9.22 µM,inactive,inactive,–
O=C(O)c1cc(N=Cc2ccccc2O)cc(C(=O)O)c1,> 11.4 µM,-3.29,inactive,17.2,-4.46,> 46 µM,> 9.22 µM,inactive,inactive,–
CCOC(=O)[C@]1(CC(=O)O)CCCC1=O,> 11.4 µM,-0.0726,inactive,-7.19,-19.1,> 46 µM,> 9.22 µM,inactive,inactive,–
O=C(NCCO)c1ccc(Cl)cc1,> 11.4 µM,-0.923,3.98 µM (active),9.91,15.2,> 46 µM,> 9.22 µM,inactive,inactive,–
NCCNC(=S)S,9.83 µM (active),3.85,–,-0.808,-0.434,> 46 µM,> 9.22 µM,inactive,inactive,-13.2% [at 2.29 µM]
NCCNc1ncnc2ccc(Cl)cc12,11.7 µM,5.69,1 µM (active),-9.27,-14.9,> 46 µM,> 9.22 µM,inactive,inactive,–
O=C(O)C[C@H](Cc1ccccc1)C(=O)O,> 11.4 µM,11,inactive,2.62,-5.23,> 46 µM,> 9.22 µM,inactive,inactive,–
[N-]=[N+]=NC[C@@H]1O[C@@H](n2cnc3c(N)ncnc32)[C@@H]2O[C@@H]21,> 11.4 µM,8.89,inactive,10.3,-3.75,> 46 µM,> 9.22 µM,inactive,inactive,–
NC(N)=NC[C@@H]1CCCCCCN1,> 11.4 µM,2,inactive,4.87,-5.43,> 46 µM,> 9.22 µM,inactive,inactive,–
c1ccc(CCCNc2nnnc3ccccc23)cc1,> 11.4 µM,-4.34,3.98 µM (active),-23,-4.36,> 46 µM,> 9.22 µM,inactive,inactive,–
ClC(Cl)(Cl)C(N1CCN(c2ccccc2)CC1)N1CCN(c2ccccc2)CC1,> 11.4 µM,-0.388,–,-2.17,-6.12,> 46 µM,> 9.22 µM,inactive,inactive,-14.9% [at 2.29 µM]
COC(=O)[C@@H]1O[C@@H](SCCN)[C@@H](O)[C@H](O)[C@H]1O,> 11.4 µM,0.576,–,2.51,-0.339,> 46 µM,> 9.22 µM,inactive,inactive,10.2% [at 2.29 µM]
O=C(O)c1ccccc1NCn1c(=S)sc2ccccc21,> 11.4 µM,5.4,0.501 µM (active),7.61,-1.41,> 46 µM,> 9.22 µM,inactive,inactive,–
NCc1nnn(Cc2ccccc2)c1N,> 11.4 µM,2.56,inactive,19.4,-5.08,> 46 µM,> 9.22 µM,inactive,inactive,–
CCc1c(O)c2c(c(O)c1C(C)=O)C(=O)c1c(cc(O)c(C(=O)O)c1C(=O)O)C2=O,> 11.4 µM,-2.41,inactive,15.1,5.45,> 46 µM,> 9.22 µM,inactive,inactive,–
CC1(C)O[C@@H]2O[C@H]([C@@H]3COC(C)(C)O3)[C@H](N)[C@H]2O1,> 11.4 µM,5.74,–,10.1,5.21,> 46 µM,> 9.22 µM,inactive,inactive,8.7% [at 2.29 µM]
O=C1CCC(c2ccccc2)=NN1c1nc2ccccc2s1,> 11.4 µM,-11.1,0.398 µM (active),-3.68,-10.7,> 46 µM,> 9.22 µM,inactive,inactive,–
C[C@@H](CS(=O)(=O)Cc1ccccc1)C(N)=O,> 11.4 µM,8.67,inactive,5.68,3.43,> 46 µM,> 9.22 µM,inactive,inactive,–
CC(C)=NNc1ncnc2nc[nH]c12,> 11.4 µM,-3.94,0.794 µM (active),3.34,8.2,> 46 µM,> 9.22 µM,inactive,inactive,–
COC(=O)[C@@H]1[C@@H]2C[C@H]3c4[nH]c5ccccc5c4CCN3C[C@@H]2CC[C@@H]1OS(=O)(=O)O,> 11.4 µM,1.46,–,3.3,12.7,> 46 µM,> 9.22 µM,inactive,inactive,-10.3% [at 2.29 µM]
N#CC(CC(=O)O)=C(c1ccccc1)c1ccccc1,> 11.4 µM,6.62,–,-1.1,1.35,> 46 µM,> 9.22 µM,inactive,inactive,-14.5% [at 2.29 µM]
O=C(O)c1nn(-c2ccc(Cl)cc2)c2c1C(=O)c1ccccc1C2=O,> 11.4 µM,-2.08,0.251 µM (active),-17.6,2.2,> 46 µM,> 9.22 µM,inactive,inactive,–
CC12CC[C@@H]3c4ccc(OP(=O)(O)O)cc4CCC3C1CCC2=O (some centres not stated),> 11.4 µM,2.65,–,10.4,-5.93,> 46 µM,> 9.22 µM,inactive,inactive,-13.4% [at 2.29 µM]
